# Results as given in ChEMBL document CHEMBL1961873, “Compounds: GSK PKIS; Assays: Nanosyn kinase panel” (2012).
# Legend:
# [1] = target: Tyrosine-protein kinase Fyn (Homo sapiens) (UniProt P06241); conditions: at 1 µM
# [2] = target: Tyrosine-protein kinase HCK (Homo sapiens) (UniProt P08631); conditions: at 0.1 µM
# [3] = target: Tyrosine-protein kinase HCK (Homo sapiens) (UniProt P08631); conditions: at 1 µM
# [4] = target: Insulin-like growth factor 1 receptor (Homo sapiens) (UniProt P08069); conditions: at 0.1 µM
# Insulin-like growth factor 1 receptor (Homo sapiens), sequence (P08069 31-736 limits assumed): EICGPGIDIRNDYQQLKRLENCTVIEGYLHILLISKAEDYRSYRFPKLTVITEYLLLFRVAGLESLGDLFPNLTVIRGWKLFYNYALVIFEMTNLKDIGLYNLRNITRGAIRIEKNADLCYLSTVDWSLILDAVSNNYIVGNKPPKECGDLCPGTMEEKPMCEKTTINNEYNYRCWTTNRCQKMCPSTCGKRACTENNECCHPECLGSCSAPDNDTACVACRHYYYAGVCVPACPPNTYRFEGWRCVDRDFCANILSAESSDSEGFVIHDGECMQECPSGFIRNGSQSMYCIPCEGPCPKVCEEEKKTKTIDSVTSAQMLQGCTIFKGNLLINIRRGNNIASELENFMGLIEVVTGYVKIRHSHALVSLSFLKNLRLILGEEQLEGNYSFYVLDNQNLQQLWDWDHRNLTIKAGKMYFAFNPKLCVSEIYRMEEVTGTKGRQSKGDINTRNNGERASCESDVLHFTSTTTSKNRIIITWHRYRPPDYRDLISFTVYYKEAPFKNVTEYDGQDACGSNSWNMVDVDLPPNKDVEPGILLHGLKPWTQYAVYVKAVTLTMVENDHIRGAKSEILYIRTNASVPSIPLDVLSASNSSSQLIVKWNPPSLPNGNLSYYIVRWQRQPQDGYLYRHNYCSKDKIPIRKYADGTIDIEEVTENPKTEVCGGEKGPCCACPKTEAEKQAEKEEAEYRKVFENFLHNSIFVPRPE
# Insulin-like growth factor 1 receptor (Homo sapiens), sequence (P08069 741-1367 limits assumed): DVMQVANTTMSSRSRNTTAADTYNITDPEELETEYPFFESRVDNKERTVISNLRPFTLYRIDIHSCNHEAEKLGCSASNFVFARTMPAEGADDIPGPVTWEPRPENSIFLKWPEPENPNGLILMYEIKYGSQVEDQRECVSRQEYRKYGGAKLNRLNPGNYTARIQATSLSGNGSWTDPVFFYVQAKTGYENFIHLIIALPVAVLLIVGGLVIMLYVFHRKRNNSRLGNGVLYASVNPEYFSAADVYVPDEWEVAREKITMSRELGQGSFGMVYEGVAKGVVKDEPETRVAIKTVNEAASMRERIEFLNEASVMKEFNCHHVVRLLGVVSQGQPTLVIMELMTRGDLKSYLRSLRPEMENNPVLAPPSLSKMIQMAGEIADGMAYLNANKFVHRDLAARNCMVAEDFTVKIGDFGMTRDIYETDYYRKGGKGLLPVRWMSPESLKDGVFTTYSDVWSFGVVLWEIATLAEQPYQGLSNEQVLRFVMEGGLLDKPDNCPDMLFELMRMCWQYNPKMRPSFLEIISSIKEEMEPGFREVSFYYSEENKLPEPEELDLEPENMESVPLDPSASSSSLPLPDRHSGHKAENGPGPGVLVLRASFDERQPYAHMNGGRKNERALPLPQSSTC
# [5] = target: Insulin-like growth factor 1 receptor (Homo sapiens) (UniProt P08069); conditions: at 1 µM
# [6] = target: Insulin receptor (Homo sapiens) (UniProt P06213); conditions: at 0.1 µM
# Insulin receptor (Homo sapiens), sequence (P06213 28-758 limits assumed): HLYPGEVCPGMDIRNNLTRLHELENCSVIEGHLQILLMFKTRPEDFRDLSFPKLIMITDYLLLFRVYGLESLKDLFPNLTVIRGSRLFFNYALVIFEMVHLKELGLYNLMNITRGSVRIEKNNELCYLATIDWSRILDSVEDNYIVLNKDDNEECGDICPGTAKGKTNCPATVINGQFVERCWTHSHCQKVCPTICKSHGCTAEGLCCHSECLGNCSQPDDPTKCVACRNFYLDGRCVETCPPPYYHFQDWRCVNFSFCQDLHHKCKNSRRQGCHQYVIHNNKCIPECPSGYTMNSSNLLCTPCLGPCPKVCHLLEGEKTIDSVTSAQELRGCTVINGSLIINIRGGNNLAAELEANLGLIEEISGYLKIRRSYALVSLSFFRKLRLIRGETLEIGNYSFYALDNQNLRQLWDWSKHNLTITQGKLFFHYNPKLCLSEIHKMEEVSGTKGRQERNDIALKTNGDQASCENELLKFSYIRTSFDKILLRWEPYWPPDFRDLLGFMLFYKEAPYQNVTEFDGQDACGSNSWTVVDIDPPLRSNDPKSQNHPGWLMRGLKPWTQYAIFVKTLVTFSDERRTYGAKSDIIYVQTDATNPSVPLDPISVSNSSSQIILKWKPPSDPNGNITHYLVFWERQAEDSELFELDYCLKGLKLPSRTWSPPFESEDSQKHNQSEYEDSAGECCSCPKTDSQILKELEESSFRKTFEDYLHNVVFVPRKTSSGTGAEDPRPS
# Insulin receptor (Homo sapiens), sequence (P06213 763-1382 limits assumed): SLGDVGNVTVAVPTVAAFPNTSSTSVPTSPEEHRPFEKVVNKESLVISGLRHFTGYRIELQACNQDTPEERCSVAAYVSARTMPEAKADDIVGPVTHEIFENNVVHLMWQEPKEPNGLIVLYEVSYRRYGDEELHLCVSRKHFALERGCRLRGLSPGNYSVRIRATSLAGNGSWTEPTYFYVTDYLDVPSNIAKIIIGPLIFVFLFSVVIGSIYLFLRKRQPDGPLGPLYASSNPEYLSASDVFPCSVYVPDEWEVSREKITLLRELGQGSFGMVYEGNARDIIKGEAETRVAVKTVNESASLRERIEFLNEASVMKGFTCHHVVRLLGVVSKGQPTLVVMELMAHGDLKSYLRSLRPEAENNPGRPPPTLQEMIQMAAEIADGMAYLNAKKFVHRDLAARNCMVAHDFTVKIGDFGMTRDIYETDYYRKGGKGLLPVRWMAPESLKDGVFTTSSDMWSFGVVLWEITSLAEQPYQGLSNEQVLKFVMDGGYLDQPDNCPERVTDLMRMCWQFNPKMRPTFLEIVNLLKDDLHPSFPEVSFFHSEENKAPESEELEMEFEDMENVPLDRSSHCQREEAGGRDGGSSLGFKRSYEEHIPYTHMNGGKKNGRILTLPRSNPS
# [7] = target: Insulin receptor (Homo sapiens) (UniProt P06213); conditions: at 1 µM
# [8] = target: Insulin receptor-related protein (Homo sapiens) (UniProt P14616); conditions: at 0.1 µM
# Insulin receptor-related protein (Homo sapiens), sequence (P14616 27-742 limits assumed): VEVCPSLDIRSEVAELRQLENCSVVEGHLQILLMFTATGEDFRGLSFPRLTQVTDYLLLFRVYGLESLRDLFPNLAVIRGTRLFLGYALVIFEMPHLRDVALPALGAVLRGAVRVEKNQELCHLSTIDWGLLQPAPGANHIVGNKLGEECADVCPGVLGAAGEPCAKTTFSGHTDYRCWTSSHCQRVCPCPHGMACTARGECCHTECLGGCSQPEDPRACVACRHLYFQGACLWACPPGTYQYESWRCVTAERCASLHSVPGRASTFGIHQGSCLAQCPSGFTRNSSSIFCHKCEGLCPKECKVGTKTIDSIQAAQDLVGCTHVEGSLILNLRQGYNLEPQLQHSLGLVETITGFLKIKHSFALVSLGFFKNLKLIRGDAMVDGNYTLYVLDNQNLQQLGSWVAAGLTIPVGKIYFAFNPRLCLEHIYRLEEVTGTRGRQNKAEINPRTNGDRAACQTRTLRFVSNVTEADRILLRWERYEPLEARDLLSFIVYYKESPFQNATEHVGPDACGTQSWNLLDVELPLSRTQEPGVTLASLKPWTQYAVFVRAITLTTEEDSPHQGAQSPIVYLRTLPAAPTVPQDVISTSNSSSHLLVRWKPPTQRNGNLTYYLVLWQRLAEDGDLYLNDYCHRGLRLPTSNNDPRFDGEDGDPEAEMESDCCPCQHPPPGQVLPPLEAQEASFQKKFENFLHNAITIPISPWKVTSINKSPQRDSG
# Insulin receptor-related protein (Homo sapiens), sequence (P14616 747-1297 limits assumed): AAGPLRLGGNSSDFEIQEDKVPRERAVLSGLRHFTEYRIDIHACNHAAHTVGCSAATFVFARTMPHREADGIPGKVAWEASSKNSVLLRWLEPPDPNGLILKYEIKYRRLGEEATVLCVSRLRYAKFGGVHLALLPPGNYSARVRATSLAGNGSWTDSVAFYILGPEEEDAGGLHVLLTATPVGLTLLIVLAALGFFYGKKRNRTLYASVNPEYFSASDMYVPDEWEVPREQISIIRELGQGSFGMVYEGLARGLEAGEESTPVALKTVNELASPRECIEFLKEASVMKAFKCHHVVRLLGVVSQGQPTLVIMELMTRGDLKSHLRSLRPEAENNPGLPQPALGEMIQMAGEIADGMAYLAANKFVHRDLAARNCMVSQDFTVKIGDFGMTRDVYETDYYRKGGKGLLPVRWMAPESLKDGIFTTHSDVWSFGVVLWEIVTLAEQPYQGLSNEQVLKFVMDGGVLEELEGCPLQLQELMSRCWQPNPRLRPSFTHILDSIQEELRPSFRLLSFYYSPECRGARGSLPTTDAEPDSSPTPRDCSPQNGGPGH
# [9] = target: Insulin receptor-related protein (Homo sapiens) (UniProt P14616); conditions: at 1 µM
# [10] = target: T1, Tyrosine-protein kinase ITK/TSK (Homo sapiens) (UniProt Q08881); conditions: at 0.1 µM;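 note: mean percent inhibition of ITK from the GSK PKIS screen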
# T1 sequence (whole entry): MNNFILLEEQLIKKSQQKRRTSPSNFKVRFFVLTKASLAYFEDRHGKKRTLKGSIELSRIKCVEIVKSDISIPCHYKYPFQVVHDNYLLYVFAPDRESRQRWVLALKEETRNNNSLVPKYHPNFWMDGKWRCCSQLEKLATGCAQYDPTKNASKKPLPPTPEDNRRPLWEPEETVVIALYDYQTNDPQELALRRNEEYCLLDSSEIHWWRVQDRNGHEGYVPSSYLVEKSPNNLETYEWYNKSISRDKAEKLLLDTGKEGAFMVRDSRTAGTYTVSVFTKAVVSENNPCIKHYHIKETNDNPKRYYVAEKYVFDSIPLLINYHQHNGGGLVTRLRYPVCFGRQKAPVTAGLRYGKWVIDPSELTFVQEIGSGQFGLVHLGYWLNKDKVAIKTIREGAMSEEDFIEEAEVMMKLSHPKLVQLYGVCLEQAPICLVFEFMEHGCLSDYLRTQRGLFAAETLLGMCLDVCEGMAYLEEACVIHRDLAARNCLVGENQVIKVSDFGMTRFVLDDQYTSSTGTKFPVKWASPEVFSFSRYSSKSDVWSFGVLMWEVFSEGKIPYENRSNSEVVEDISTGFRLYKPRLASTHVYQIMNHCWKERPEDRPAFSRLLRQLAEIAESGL
# Tyrosine-protein kinase Fyn (Homo sapiens), sequence (P06241 2-537 limits assumed): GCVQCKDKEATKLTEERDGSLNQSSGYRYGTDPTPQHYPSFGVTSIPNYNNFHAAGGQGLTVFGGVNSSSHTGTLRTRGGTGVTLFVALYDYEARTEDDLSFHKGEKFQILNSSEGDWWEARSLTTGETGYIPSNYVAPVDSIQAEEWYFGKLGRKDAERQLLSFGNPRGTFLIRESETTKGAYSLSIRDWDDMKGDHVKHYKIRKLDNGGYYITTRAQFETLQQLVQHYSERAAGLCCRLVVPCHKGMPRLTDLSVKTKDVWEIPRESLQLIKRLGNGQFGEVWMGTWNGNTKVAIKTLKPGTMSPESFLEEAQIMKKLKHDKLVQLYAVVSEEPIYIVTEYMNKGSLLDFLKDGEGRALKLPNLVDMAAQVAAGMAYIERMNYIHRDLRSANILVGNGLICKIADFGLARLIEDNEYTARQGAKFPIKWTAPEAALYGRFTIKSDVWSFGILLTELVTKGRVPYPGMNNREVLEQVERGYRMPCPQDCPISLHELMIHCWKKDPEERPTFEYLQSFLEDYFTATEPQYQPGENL
# Tyrosine-protein kinase HCK (Homo sapiens), sequence (P08631 2-526 limits assumed): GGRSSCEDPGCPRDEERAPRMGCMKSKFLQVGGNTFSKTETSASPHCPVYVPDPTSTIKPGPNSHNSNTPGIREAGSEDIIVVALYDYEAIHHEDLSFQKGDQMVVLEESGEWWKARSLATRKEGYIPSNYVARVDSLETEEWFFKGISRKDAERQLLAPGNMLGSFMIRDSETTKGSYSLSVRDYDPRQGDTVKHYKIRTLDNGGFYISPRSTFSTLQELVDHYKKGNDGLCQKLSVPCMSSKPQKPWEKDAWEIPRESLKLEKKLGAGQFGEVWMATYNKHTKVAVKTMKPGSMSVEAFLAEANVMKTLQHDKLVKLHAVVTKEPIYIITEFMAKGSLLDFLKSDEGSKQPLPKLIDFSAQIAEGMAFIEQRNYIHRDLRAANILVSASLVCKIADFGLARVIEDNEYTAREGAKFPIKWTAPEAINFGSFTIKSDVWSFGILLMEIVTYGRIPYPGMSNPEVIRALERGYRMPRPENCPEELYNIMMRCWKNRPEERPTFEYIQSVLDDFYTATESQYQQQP
Structure (SMILES),inhibition [1],inhibition [2],inhibition [3],inhibition [4],inhibition [5],inhibition [6],inhibition [7],inhibition [8],inhibition [9],inhibition [10]
COc1cc2ncn(-c3cc(O[C@@H](C)c4ccccc4Cl)c(C(N)=O)s3)c2cc1OC,27.5%,10.8%,43.3%,-0.08%,2.3%,1.26%,3.04%,3.27%,3.99%,0.13%
COc1cc2ncn(-c3cc(OCc4ccccc4Cl)c(C(N)=O)s3)c2cc1OC,23.5%,4.09%,27.1%,2.22%,2.52%,4.5%,7.12%,-1.76%,0.06%,0.4%
CCn1c(-c2nonc2N)nc2cnc(Oc3cccc(NC(=O)c4ccc(OCCN5CCOCC5)cc4)c3)cc21,5.35%,6.47%,4.67%,-0.59%,1.49%,5.62%,7.3%,1.29%,0.16%,0.81%
CCc1cccc(NC(=O)Nc2ccc(Oc3ccc4nc(NC(=O)OC)[nH]c4c3)cc2)c1,4.72%,4.76%,7.28%,5.04%,2.45%,-2.61%,0.47%,2.05%,3.39%,0.3%
CCCN1CCC(Oc2cc(Nc3nc(Nc4cccc(F)c4C(N)=O)c4cc[nH]c4n3)c(OC)cc2Cl)CC1,3.01%,4.1%,7.31%,57.2%,91.8%,64%,88%,4.74%,37.6%,0.65%
O=C1NC(=O)C(c2ccccc2Cl)=C1Nc1cccc(O)c1,2.43%,3.62%,5.29%,3.77%,2.85%,0.88%,4.12%,7.16%,2.14%,1.12%
CC(C)=Cc1cccc2c1/C(=N/Nc1ccc(S(N)(=O)=O)cc1)C(=O)N2,27.3%,2.33%,21.4%,2.45%,8.58%,1.28%,13.6%,1.95%,2.95%,0.64%
CCn1c(-c2nonc2N)nc2c(C#CC(C)(C)O)nc(CN3CCCC3)cc21,3.44%,-1.79%,2.1%,-0.3%,-1.42%,0.13%,-0.45%,-1.19%,-0.92%,0.22%
CC1=C(C(=O)Nc2ccc3[nH]ncc3c2)C(c2ccc3ccccc3c2)CC(=O)N1 (stereo unspecified),1.8%,4.76%,17.9%,4%,6.6%,4.67%,4.45%,0.94%,1.74%,2.6%
CCCN1CCC=C(c2ccc(Nc3nc(Nc4ccccc4C(N)=O)c4cc[nH]c4n3)c(C)c2)C1,7.24%,7.82%,16.3%,97.6%,99.2%,84%,90.1%,23.2%,70.8%,1.99%
[O-][S+]1CCN(Cc2ccc(-c3ccc4ncnc(Nc5ccc(OCc6ccccc6)c(F)c5)c4c3)o2)CC1,9.16%,3.37%,7.23%,4.94%,2.99%,4.18%,4.1%,0.94%,2.32%,1.08%
CC1=C(C(=O)Nc2ccc3[nH]ncc3c2)C(c2ccc(F)cc2)NC(=O)N1 (stereo unspecified),4.69%,3.04%,2.81%,9.13%,8.59%,4.97%,4.22%,0.88%,0.72%,0.65%
Nc1nc(-c2ccc3c(c2)C(=Cc2cc(Br)c(O)c(Br)c2)C(=O)N3)cs1,8.82%,-1.41%,7.14%,-1.89%,0.82%,,1.87%,-3.05%,-2.21%,0.01%
Cc1ccc(C(=O)NC2CCCCC2)cc1-c1ccc(C(=O)NCC2CC2)cc1,0.78%,5.78%,7.52%,1.73%,5.21%,3.35%,1.48%,3.13%,2.14%,1.95%
CS(=O)(=O)CCN(CC#N)Cc1ccc(-c2ccc3ncnc(Nc4ccc(OCc5cccc(F)c5)c(Cl)c4)c3c2)o1,-3.53%,2.47%,3.04%,,-4.22%,4.4%,2.93%,-0.19%,0.84%,-2.61%
COc1cc2ncn(-c3cc(OCc4ccccc4C(F)(F)F)c(C(N)=O)s3)c2cc1OC,9.2%,8.32%,29.2%,,-2.72%,-1.5%,2.13%,4.32%,3.34%,-3.84%
O=C1Nc2ccc(C(=O)c3ccco3)cc2C1=Cc1cc(Cl)c(O)c(Cl)c1,20.7%,5.82%,17.4%,4.15%,4.7%,5.71%,3.98%,1.08%,2.14%,1.31%

Structure (SMILES),inhibition [1],inhibition [2],inhibition [3],inhibition [4],inhibition [5],inhibition [6],inhibition [7],inhibition [8],inhibition [9],inhibition [10]
CN1CCC(C(=O)Nc2n[nH]c3nnc(-c4ccccc4)cc23)CC1,3.89%,3.42%,7.61%,3.98%,4.17%,7.76%,4.86%,1.63%,2.13%,1.35%
O=C(Nc1n[nH]c2nc(-c3ccco3)c(Br)cc12)C1CC1,1.8%,5.5%,9.03%,2.77%,3.89%,3.98%,,2.25%,1.49%,3.8%
COc1cc2c(cc1Nc1nc(N3CCc4ccccc43)c3cc[nH]c3n1)N(C(=O)CN(C)C)CC2,1.51%,5.42%,10%,103%,98.4%,93%,91%,72.3%,90.3%,0.83%
CCn1c(-c2nonc2N)nc2cncc(C(=O)N3CC[C@H](N)C3)c21,2.85%,6.43%,9.69%,4.59%,6%,4.27%,6.06%,0.81%,1.96%,0.55%
CS(=O)(=O)CCNCc1nc(-c2ccc3ncnc(Nc4ccc(F)c(Cl)c4)c3c2)cs1,3.55%,4.76%,13.4%,3.27%,3.4%,-0.96%,-3.83%,2.7%,1.63%,1.06%
NC(=O)c1ccc(-c2nc(-c3ccccn3)c(-c3ccc4c(c3)OCO4)[nH]2)cc1,8.01%,3.56%,4.66%,1.18%,2.2%,3.26%,5.06%,3.02%,-0.59%,1.2%
CN(C)c1cc2c(Nc3ccc4nc(Cc5ccccc5)[nH]c4c3)ncnc2cn1,27.7%,11.5%,30.6%,6.59%,11.5%,7.56%,8.05%,3.36%,4.95%,1.45%
CCn1c(-c2nonc2N)nc2c(C#CC(C)(C)O)nc(OC[C@@H](N)c3ccccc3)cc21,2.07%,5.84%,11.9%,1.67%,1.05%,-0.22%,-0.5%,0.45%,1.06%,0.21%
c1cnn2ncc(-c3ccnc(Nc4ccc5c(c4)OCCO5)n3)c2c1,8.63%,6.09%,16.8%,15%,56.6%,12.7%,58.5%,5.36%,15.2%,1.86%
COc1ccccc1Nc1ncc(-c2ccccc2)o1,8.38%,9.81%,13.3%,-0.7%,1.64%,1.17%,3.48%,3.09%,3.73%,0.73%
COc1ccc(-c2ccncc2)cc1C(N)=O,3.66%,6.67%,9.92%,3.69%,4.13%,9.09%,6.94%,2.71%,2.24%,1.95%
Cc1ccc(NC(=O)c2ccnc(N3CCCC3)c2)cc1-c1ccc(C(=O)NCC2CC2)cc1,-1.49%,4.55%,10.7%,-4.41%,-3.36%,6.4%,11.3%,2.43%,2.2%,-1.68%
Cc1cc(O)cc(C)c1/C=C/c1cncc(-c2nn[nH]n2)c1,52.3%,20.6%,74.9%,-3.59%,-2.05%,7.59%,8.18%,2.98%,2.21%,-2.15%
CCn1c(-c2nonc2N)nc2c(N3CCCC3)nccc21,0.7%,-0.01%,2.43%,0.23%,2.72%,1.98%,-1.23%,-2.24%,-0.91%,0.23%
NS(=O)(=O)c1ccc(N/N=C2\C(=O)Nc3ccc(C(=O)NCCc4c[nH]cn4)cc32)cc1,17.2%,9.6%,25%,5.24%,17.3%,6.5%,32%,6.49%,2.5%,1.78%
CS(=O)(=O)Nc1ccc(N/C=C2\C(=O)Nc3ccccc32)cc1,4.85%,-0.18%,14.1%,-1.54%,5.77%,-0.48%,8.57%,-3.26%,-1.01%,-0.24%
COc1ccc(-c2coc3ncnc(N)c23)cc1,2.02%,5.63%,8.51%,1.64%,2.38%,5.22%,6.33%,1.82%,1.27%,1.41%
